Data on 18 sequences can be found in PMC12820563, “FoxP3 forms a head-to-head dimer in vivo and stabilizes its multimerization on adjacent microsatellites”.

The full ranking holds about 16,000 sequences; the median of “rpm ratio (pull-down/input)” is about 0.94, and the highest 2% start at about 1.7. This excerpt belongs to a sample that is enriched for the highest values.

The target in this test is T1, MBP-FoxP1dN (Mus musculus, UniProt P58462 326-579).
T1 sequence: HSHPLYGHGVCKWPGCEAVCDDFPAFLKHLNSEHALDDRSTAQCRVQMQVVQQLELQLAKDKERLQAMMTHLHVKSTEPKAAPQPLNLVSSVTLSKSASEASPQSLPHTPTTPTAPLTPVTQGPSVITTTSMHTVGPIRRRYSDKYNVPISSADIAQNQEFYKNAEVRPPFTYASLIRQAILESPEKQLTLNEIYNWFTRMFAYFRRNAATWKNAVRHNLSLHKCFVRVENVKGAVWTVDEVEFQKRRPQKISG
Put plainly: PD-seq (MBP pull-down with sequencing); 20 mM Tris-HCl pH 7.5, 100 mM NaCl, 1.5 mM MgCl2, 0.4 uM protein, 0.1 uM dsDNA library, 30 min, room temperature, amylose pull-down; high values mean tight binding. The settings on record: protein: recombinant; tags: His6-MBP; chain copies: 2; dsDNA, one strand shown. In a few lines: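 Protein and DNA were mixed at 0.4 µM and 0.1 µM and held for 30 min at room temperature in Tris pH 7.5 buffer with NaCl and MgCl2; the protein was a His6-MBP-tagged, N-terminally truncated mouse FoxP3 or FoxP1 fragment from E. coli, and the DNA a Klenow-filled double-stranded degenerate library. Amylose resin captured the complexes, which were washed three times. Binding is read as reads-per-million enrichment of pull-down versus input after Illumina sequencing, with replicates pooled.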
Regarding “GATGATTGTTCTCCCAGCTGATGAATTTCCTGCGTCGAGTAAACAAATTTTCCTAATCTTTCTGTTCAAGCGCCATCTAC”, the binding signal was 0.938 RPM ratio (pull-down/input). “GATGATTGTTCTCCCAGCTGATGAATTATTTACCTCGAGTAAACAAATTTTCCTAATCTTTCTGTTCAAGCGCCATCTAC”: the binding signal was 1.86 RPM ratio (pull-down/input).

Take “GATGATTGTTCTCCCAGCTGATGAATTCGCACAATCGAGTAAACAAATTTTCCTAATCTTTCTGTTCAAGCGCCATCTAC”: the binding signal is 1.15 RPM ratio (pull-down/input). Consider “GATGATTGTTCTCCCAGCTGATGAATTGTGTTGTTCGAGTAAACAAATTTTCCTAATCTTTCTGTTCAAGCGCCATCTAC”, for which the binding signal was 2.69 RPM ratio (pull-down/input).

As for “GATGATTGTTCTCCCAGCTGATGAATTCTATACATCGAGTAAACAAATTTTCCTAATCTTTCTGTTCAAGCGCCATCTAC”, the binding signal was 1.08 RPM ratio (pull-down/input). “GATGATTGTTCTCCCAGCTGATGAATTTGATTATTCGAGTAAACAAATTTTCCTAATCTTTCTGTTCAAGCGCCATCTAC”: the binding signal is 1.2 RPM ratio (pull-down/input). Regarding “GATGATTGTTCTCCCAGCTGATGAATTGACTAAGTCGAGTAAACAAATTTTCCTAATCTTTCTGTTCAAGCGCCATCTAC”, the binding signal is 1.03 RPM ratio (pull-down/input). As for “GATGATTGTTCTCCCAGCTGATGAATTGTTGTGATCGAGTAAACAAATTTTCCTAATCTTTCTGTTCAAGCGCCATCTAC”, the binding signal is 2.32 RPM ratio (pull-down/input).

In the case of “GATGATTGTTCTCCCAGCTGATGAATTACAACAATCGAGTAAACAAATTTTCCTAATCTTTCTGTTCAAGCGCCATCTAC”, the binding signal is 2.1 RPM ratio (pull-down/input). “GATGATTGTTCTCCCAGCTGATGAATTGTTGACATCGAGTAAACAAATTTTCCTAATCTTTCTGTTCAAGCGCCATCTAC”: the binding signal was 2.54 RPM ratio (pull-down/input). As for “GATGATTGTTCTCCCAGCTGATGAATTGTTGTCATCGAGTAAACAAATTTTCCTAATCTTTCTGTTCAAGCGCCATCTAC”, the binding signal is 2.36 RPM ratio (pull-down/input). As to “GATGATTGTTCTCCCAGCTGATGAATTGTTCCGATCGAGTAAACAAATTTTCCTAATCTTTCTGTTCAAGCGCCATCTAC”, the binding signal was 1.04 RPM ratio (pull-down/input). Turning to “GATGATTGTTCTCCCAGCTGATGAATTCCTTGTGTCGAGTAAACAAATTTTCCTAATCTTTCTGTTCAAGCGCCATCTAC”, the binding signal was 0.961 RPM ratio (pull-down/input). The value for “GATGATTGTTCTCCCAGCTGATGAATTCTCCTTGTCGAGTAAACAAATTTTCCTAATCTTTCTGTTCAAGCGCCATCTAC” was 0.774 RPM ratio (pull-down/input). As to “GATGATTGTTCTCCCAGCTGATGAATTAGTCACCTCGAGTAAACAAATTTTCCTAATCTTTCTGTTCAAGCGCCATCTAC”, the binding signal is 0.877 RPM ratio (pull-down/input). In the case of “GATGATTGTTCTCCCAGCTGATGAATTATTTAAATCGAGTAAACAAATTTTCCTAATCTTTCTGTTCAAGCGCCATCTAC”, the binding signal was 1.24 RPM ratio (pull-down/input).

Consider “GATGATTGTTCTCCCAGCTGATGAATTGTTAAACTCGAGTAAACAAATTTTCCTAATCTTTCTGTTCAAGCGCCATCTAC”, for which the binding signal was 1.1 RPM ratio (pull-down/input). Consider “GATGATTGTTCTCCCAGCTGATGAATTAAGCCTATCGAGTAAACAAATTTTCCTAATCTTTCTGTTCAAGCGCCATCTAC”, for which the binding signal was 0.873 RPM ratio (pull-down/input).
